Data reported in PubChem BioAssay (NCATS).
Several values for one entry are separate records, joined by “and”; a condition that tells them apart may be missing. Equal values may be shown once. Records with an inconclusive call do not appear. A call without a number means that no potency is given here. Activity calls are given as the source filed them. Unless noted, calls follow the shape of the full dose curve.

What was measured:
[1] = Primary qHTS for small molecule stabilizers of the endoplasmic reticulum resident proteome: Secreted ER Calcium Modulated Protein (SERCaMP) assay (AID 1508630; active = well fitted curve in the direction sought with a large enough effect; an effect the other way counts as inactive or inconclusive; also: potency is read from the fitted curve at half-maximal effect)
Procedure, shortened: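 GLuc-SERCaMP-expressing SH-SY5Y cells, pretreated 16 h with compound, are challenged with thapsigargin to empty ER calcium stores; after 4 h, coelenterazine is added directly to the medium and luminescence is imaged.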

[2] = A High-Content qHTS Against Drug Library for the Identification of Small Molecules that Inhibit DYT1 Early Onset Primary Dystonia-Associated Cell Pathology (AID 1645839)
Procedure, shortened: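 Readout: %pathology, the punctate EGFP-TorsinA distribution from imaging, as the primary channel and cell count as the toxicity counterscreen. HEK293 Flp-In cells expressing delE TorsinA were induced with tetracycline and treated with compound for 48 h.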

[3] = molecular target: Cytochrome P450 2D6 (Homo sapiens) (UniProt P10635); assay: Cytochrome P450 family 2 subfamily D member 6 (CYP2D6) small molecule antagonists: luciferase biochemical (cell-free) qHTS assay (AID 1645840; active = well fitted curve in the direction sought with a large enough effect in the repeat runs; an effect the other way counts as inactive or inconclusive; also: nearly all actives have a fitted effect of over 55% in size; also: potency is read from the fitted curve at half-maximal effect)
Cytochrome P450 2D6 (Homo sapiens), sequence (P10635 whole entry, looked up): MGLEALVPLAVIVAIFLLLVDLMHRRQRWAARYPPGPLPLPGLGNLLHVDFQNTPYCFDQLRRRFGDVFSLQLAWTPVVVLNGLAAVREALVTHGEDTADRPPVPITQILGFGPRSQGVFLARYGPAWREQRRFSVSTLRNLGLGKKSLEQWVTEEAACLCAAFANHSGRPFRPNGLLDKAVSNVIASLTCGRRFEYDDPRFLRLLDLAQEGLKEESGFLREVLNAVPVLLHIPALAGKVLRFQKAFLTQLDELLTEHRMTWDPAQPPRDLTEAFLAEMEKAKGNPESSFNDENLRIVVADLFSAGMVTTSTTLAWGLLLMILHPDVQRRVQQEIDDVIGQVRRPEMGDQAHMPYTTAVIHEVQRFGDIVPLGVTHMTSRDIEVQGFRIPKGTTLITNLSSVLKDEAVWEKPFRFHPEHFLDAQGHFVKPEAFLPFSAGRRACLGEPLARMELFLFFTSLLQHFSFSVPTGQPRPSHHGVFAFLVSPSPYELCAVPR
Procedure, shortened: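 P450-Glo luminescent screen: recombinant CYP2D6 enzyme–proluciferin substrate mix preincubated with compound 10 min at room temperature, then NADPH regeneration added for 1 h at room temperature. Detection reagent added for 20 min; luciferin light read as relative luminescence units.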

[4] = molecular target: Cytochrome P450 2C9 (Homo sapiens) (UniProt P11712); assay: Cytochrome P450 family 2 subfamily C member 9 (CYP2C9) small molecule antagonists: luciferase biochemical (cell-free) qHTS assay (AID 1645842; active = well fitted curve in the direction sought with a large enough effect in the repeat runs; an effect the other way counts as inactive or inconclusive; also: nearly all actives have a fitted effect of over 55% in size; also: potency is read from the fitted curve at half-maximal effect)
Cytochrome P450 2C9 (Homo sapiens), sequence (P11712 whole entry, looked up): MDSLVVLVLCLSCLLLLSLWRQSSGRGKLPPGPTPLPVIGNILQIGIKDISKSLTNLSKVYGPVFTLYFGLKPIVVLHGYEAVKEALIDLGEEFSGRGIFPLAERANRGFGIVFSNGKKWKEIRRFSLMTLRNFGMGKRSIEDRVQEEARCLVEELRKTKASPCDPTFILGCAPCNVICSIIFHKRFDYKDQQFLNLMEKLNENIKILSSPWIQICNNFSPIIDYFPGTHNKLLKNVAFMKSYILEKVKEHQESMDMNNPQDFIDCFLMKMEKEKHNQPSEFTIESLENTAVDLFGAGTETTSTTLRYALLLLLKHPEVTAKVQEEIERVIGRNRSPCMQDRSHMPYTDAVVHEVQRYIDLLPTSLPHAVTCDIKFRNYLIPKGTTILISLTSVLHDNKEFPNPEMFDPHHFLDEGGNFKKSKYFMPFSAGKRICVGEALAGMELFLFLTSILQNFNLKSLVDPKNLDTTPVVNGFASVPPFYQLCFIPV
Procedure, shortened: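 Luminescence, after 20 min with luciferin detection reagent, reflected CYP2C9 turnover during a 1 h NADPH-driven reaction at 37C. Enzyme-substrate mix contained 0.4% bovine serum albumin and was preincubated with compound 10 min at room temperature.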

[5] = Cytotoxicity counterscreen for inhibitors of SARS-CoV-2 cell entry (AID 1645845); also: nearly all actives have a fitted effect of over 50% in size
Procedure, shortened: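 Expi293F/hACE2 cells seeded overnight; cpd pin-transferred in DMSO, 1 h preincubation, + media, 48 h 37 C 5% CO2; ATPLite 1step luminescence; normalized to cells and no cells.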

[6] = Primary qHTS to identify inhibitors of SARS-CoV-2 cell entry (AID 1645846); settings: activity change, negative = inhibition: at 57.1 µM (top of the series) unless noted; also: nearly all actives have a fitted effect of over 45% in size
Procedure, shortened: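 HEK293-ACE2 (Expi293F, stable hACE2), 1500 cells/well, o/n 37C; cpd 23 nL pin, 1 h; MLV-PP w/ SARS-CoV-2-S (Wuhan-Hu-1, Δ19 C-term); 48 h 37C; Bright-Glo luminescence; normalized vs S-PP and bald PP.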

Papain (Carica papaya) = Papain (Carica papaya) (UniProt P00784); assay: Primary qHTS assay for inhibitors of the protease papain (AID 1645873; active = well fitted curve in the direction sought with a large enough effect; an effect the other way counts as inactive or inconclusive;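 also: papain turnover of Z-FR-AMC read as the AMC fluorescence gain over 10 min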)
Papain (Carica papaya), sequence (P00784 whole entry, looked up): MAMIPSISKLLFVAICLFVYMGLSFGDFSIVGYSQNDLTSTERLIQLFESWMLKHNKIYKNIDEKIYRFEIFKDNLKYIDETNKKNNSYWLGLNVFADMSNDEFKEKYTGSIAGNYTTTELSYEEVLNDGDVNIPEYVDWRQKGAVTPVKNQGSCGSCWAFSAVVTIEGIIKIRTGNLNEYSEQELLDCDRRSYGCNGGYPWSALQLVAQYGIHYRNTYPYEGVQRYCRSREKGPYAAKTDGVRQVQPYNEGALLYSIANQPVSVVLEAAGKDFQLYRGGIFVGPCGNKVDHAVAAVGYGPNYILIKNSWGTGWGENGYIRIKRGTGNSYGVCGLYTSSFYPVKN

[7] = molecular target: Cytochrome P450 3A4 (Homo sapiens) (UniProt P08684); assay: Cytochrome P450 family 3 subfamily A member 4 (CYP3A4) small molecule antagonists: luciferase qHTS assay (AID 1645841; active = well fitted curve in the direction sought with a large enough effect in the repeat runs; an effect the other way counts as inactive or inconclusive; also: nearly all actives have a fitted effect of over 45% in size; also: potency is read from the fitted curve at half-maximal effect)
Cytochrome P450 3A4 (Homo sapiens), sequence (P08684 whole entry, looked up): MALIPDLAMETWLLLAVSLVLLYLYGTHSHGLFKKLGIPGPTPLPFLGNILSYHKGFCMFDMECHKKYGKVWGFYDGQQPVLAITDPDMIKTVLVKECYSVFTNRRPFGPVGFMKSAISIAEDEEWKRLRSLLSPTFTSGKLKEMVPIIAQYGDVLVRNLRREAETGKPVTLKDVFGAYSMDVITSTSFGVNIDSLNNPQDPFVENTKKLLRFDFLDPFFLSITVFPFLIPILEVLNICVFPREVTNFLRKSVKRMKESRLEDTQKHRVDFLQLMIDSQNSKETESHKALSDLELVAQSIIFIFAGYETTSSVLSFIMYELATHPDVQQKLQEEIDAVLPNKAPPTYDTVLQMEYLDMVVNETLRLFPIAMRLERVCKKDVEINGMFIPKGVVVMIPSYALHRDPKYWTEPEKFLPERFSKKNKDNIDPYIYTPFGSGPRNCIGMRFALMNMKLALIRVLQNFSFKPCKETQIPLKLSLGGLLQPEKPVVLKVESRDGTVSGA
Procedure, shortened: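 P450-Glo CYP3A4 enzyme with proluciferin substrate was preincubated with DMSO-dissolved compounds for 10 min at room temperature. NADPH regeneration solution started a 1 h reaction. Detection reagent stopped it, and luminescence was read after 20 min.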

[8] = Confirmatory qHTS to identify inhibitors of SARS-CoV-2 cell entry (AID 1645844); also: nearly all actives have a fitted effect of over 45% in size
Procedure, shortened: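 HEK293-ACE2 cells (Expi293F stably expressing human ACE2) were pretreated with compounds for 1 hr at 37C, then infected with MLV-based particles carrying Wuhan-Hu-1 spike (C-terminal 19-aa truncation). Luciferase luminescence read after 48 hr; normalized to spike PP (100%) and bald PP (0%).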

| Compound | Potency [1] | outcome [2] | Potency [3] | Potency [4] | Potency [5] | Potency [6] | activity change, negative = inhibition [6] | outcome (Papain (Carica papaya)) | Potency [7] | Potency [8] |
| --- | --- | --- | --- | --- | --- | --- | --- | --- | --- | --- |
| CC(NC(C)(C)C)C(=O)c1cccc(Cl)c1 (stereo not given) | inactive | inactive | 11 µM (active) | inactive | inactive | inactive | -12.4% | inactive | – | – |
| CN1C(=O)CCS(=O)(=O)C1c1ccc(Cl)cc1 (stereo not given) | inactive | inactive | inactive | inactive | inactive | – | -18.3% and 4.93% | inactive | – | – |
| C=C(C)[C@H]1CN[C@H](C(=O)O)[C@H]1CC(=O)O | inactive | inactive | inactive | inactive | inactive | inactive | – | inactive | – | – |
| COc1cc(CCN)cc(OC)c1OC | inactive | inactive | – | inactive | – | – | – | – | – | – |
| C[C@@H](N)[C@@H](O)c1ccccc1 | inactive | inactive | – | inactive | inactive | – | – | – | – | – |
| C[C@]12CC[C@@H]3c4ccc(OC(=O)N(CCCl)CCCl)cc4CC[C@H]3[C@@H]1CC[C@@H]2O | inactive | – | inactive | inactive | inactive | inactive | – | – | inactive | – |
| CC(C)c1cccc(C(C)C)c1O | inactive | inactive | – | – | inactive | – | – | inactive | – | inactive |
| CN(C)CCc1c[nH]c2cccc(OP(=O)(O)O)c12 | inactive | inactive | – | inactive | – | – | – | – | – | – |
| CCN(CC)CCc1c[nH]c2ccccc12 | inactive | – | 5.91 µM (active) | inactive | – | – | – | – | inactive | – |
| CNC(C)(C)Cc1ccccc1 | inactive | inactive | – | inactive | inactive | inactive | – | – | – | – |
| NC(=O)c1cc([N+](=O)[O-])cc([N+](=O)[O-])c1 | inactive | inactive | – | inactive | inactive | – | -10.7% | – | 9.65 µM (active) | – |
| CC(C)N(CCC(C(N)=O)(c1ccccc1)c1ccccn1)C(C)C (stereo not given) | inactive | inactive | inactive | inactive | inactive | – | – | inactive | – | – |
| O=c1[nH]c2ccccc2n1C1CCNCC1 | inactive | inactive | – | inactive | – | – | – | – | – | – |
| COP(=S)(OC)SCN1C(=O)c2ccccc2C1=O | inactive | inactive | 15.5 µM (active) | 0.776 µM (active) | inactive | inactive | – | – | – | – |
| COP(=S)(OC)Oc1ccc(S(=O)(=O)N(C)C)cc1 | inactive | inactive | inactive | 0.617 µM (active) | inactive | inactive | – | – | – | – |
| CC(C)c1c(CN(C)C(C)Cc2ccccc2)n(C)n(-c2ccccc2)c1=O (stereo not given) | inactive | – | inactive | 7.76 µM (active) | – | – | – | – | – | – |

| Compound | Potency [1] | outcome [2] | Potency [3] | Potency [4] | Potency [5] | Potency [6] | activity change, negative = inhibition [6] | outcome (Papain (Carica papaya)) | Potency [7] | Potency [8] |
| --- | --- | --- | --- | --- | --- | --- | --- | --- | --- | --- |
| c1ccc2c(c1)sc1ccccc12 | inactive | inactive | inactive | inactive | inactive | – | -6.22% | – | – | – |
| CC(C)(C)NCC(O)c1ccccc1Cl (stereo not given) | inactive | inactive | 12.3 µM (active) | inactive | inactive | inactive | – | inactive | – | – |
| COP(=S)(OC)Oc1ccc(SC)c(C)c1 | inactive | inactive | inactive | 3.89 µM (active) | – | – | -16.5% | – | – | – |
| COC1CC(=C(c2cccs2)c2cccs2)C[N+](C)(C)C1 (stereo not given) | inactive | inactive | 0.138 µM (active) | inactive | inactive | – | -29.5% | – | – | – |
| C[C@]12CC[C@H]3[C@@H](CCC4=CC(=O)CC[C@@H]43)[C@@H]1CC[C@@H]2OC(=O)CCc1ccco1 | inactive | inactive | – | 15.5 µM (active) | inactive | inactive | – | – | – | – |
| Nc1ccccc1 | inactive | inactive | – | inactive | inactive | – | – | – | – | – |
| CCC(CC)(CNC(=O)CCCO)c1cccc(OC)c1 | inactive | inactive | – | inactive | inactive | – | -32.3% | – | – | – |
| O=c1[nH]oc2c1CCNC2 | inactive | inactive | inactive | inactive | – | – | – | inactive | – | – |
| O=C1c2ccccc2C(=O)c2ccccc21 | inactive | inactive | inactive | inactive | inactive | inactive | – | – | – | – |
| [N-]=[N+]=CC(=O)OC[C@H](N)C(=O)O | inactive | inactive | – | inactive | – | – | – | – | – | – |
| CCC1(c2ccc(N)cc2)CCC(=O)NC1=O (stereo not given) | inactive | inactive | inactive | inactive | inactive | inactive | – | inactive | – | – |
| CN1C(=O)COc2c(C(=O)NC3CN4CCC3CC4)cc(Cl)cc21 (stereo not given) | inactive | inactive | inactive | inactive | inactive | – | -14.3% | – | – | – |
| CCCCCCCCCC(=O)O[C@H]1CC[C@H]2[C@@H]3CCC4=CC(=O)CC[C@@H]4[C@H]3CC[C@]12C | inactive | inactive | – | 12.3 µM (active) | – | – | – | – | – | – |
| O=C(CCCN1CCC2(CC1)C(=O)NCN2c1ccccc1)c1ccc(F)cc1 | 1 µM (active) | inactive | 0.309 µM (active) | inactive | – | – | – | inactive | – | – |
| CN1C(=O)NC(=O)C(C)(C2=CCCCC2)C1=O (stereo not given) | inactive | inactive | inactive | inactive | – | – | 3.11% | – | – | – |
